# Measured values published in PubChem BioAssay.
# Results filed as inconclusive are left out. The source made the active and inactive calls.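 Rule for the calls, unless noted: active = GFP signal, as percent of the solvent control, above the screen mean plus 3 SD, about 149; inconclusive = no reading because the compound's own fluorescence upset strain identification; inactive = the rest.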
# What was measured:
# [1] = yeast TOR pathway RPL19A-GFP modulators, primary screen, cell-based, S. cerevisiae, multiplex flow cytometry (AID 1862; in the data active = percent of DMSO control GFP below about 86%;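 note: lower values mimic rapamycin by blocking the RPL19A rise seen in DMSO cells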); settings: S. cerevisiae RPL19A-GFP strain, flow cytometry fluorescence, 3 h; at 10 µM; stronger effect = lower value
# [2] = modulators of MEP2-GFP levels in yeast, primary screen, S. cerevisiae, multiplex flow cytometry (AID 1867;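 active = GFP response, as percent of the DMSO control, above the screen-wide mean plus 3 SD, about 139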;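 note: median GFP channel fluorescence of barcode-gated MEP2-GFP cells measured by flow cytometry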); settings: S. cerevisiae MEP2-GFP strain, 3 h, at 10 µM, stronger effect = higher value, 100% means same as DMSO wells
# [3] = modulators of CIT2-GFP expression in yeast, primary screen, S. cerevisiae, GFP fusion, multiplex flow cytometry (AID 1870;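 active = percent response above a set limit, the screen-wide mean plus 3 SD, cut at about 130% in these data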;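 note: barcoded CIT2-GFP strain pooled with four other GFP strains with rapamycin as positive control; median GFP fluorescence per well over plate mean of DMSO wells so 100% = DMSO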); settings: 3 h, at 10 µM, stronger effect = higher value
# [4] = modulators of LAP4-GFP expression in yeast, primary screen, S. cerevisiae, multiplex flow cytometry (AID 1873); settings: 3 h, at 10 µM, stronger effect = higher value
# [5] = modulators of AGP1-GFP expression in yeast TOR pathway, primary screen, cell-based, multiplex flow cytometry, S. cerevisiae (AID 1887;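 active = GFP signal above the screen-wide mean plus 3 SD, that is over about 124.5% of the solvent control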;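 note: AGP1-GFP fusion strain of S. cerevisiae within a five-strain barcoded multiplex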); settings: 3 h, at 10 µM, stronger effect = higher value
# [6] = RPL19A-GFP modulators, yeast TOR pathway, confirmation, cell-based, S. cerevisiae, flow cytometry, cherry picks, mother/daughter gates (AID 2270;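 active = GFP response below 50% of the DMSO control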); settings: S. cerevisiae RPL19A-GFP strain, 3 h, at 10 µM, stronger effect = lower value, 100 = same GFP as DMSO wells
# [7] = LAP4-GFP expression modulators in yeast, confirmation, cell-based, cherry picks, flow cytometry, mother/daughter gates (AID 2271;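 active = GFP response above 150% of the DMSO control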;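 note: ratio of sample to DMSO plate mean so 100% equals DMSO level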); settings: S. cerevisiae LAP4-GFP strain, 3 h, at 10 µM, stronger effect = higher value, 100 means same as DMSO control
# [8] = modulators of MEP2-GFP levels in yeast, confirmation, S. cerevisiae, flow cytometry GFP, cherry picks (AID 2272;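 active = GFP response above 150% of the DMSO control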;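 note: ratio of well signal to plate DMSO mean so 100% equals DMSO level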); settings: S. cerevisiae MEP2-GFP strain, 3 h, at 10 µM, stronger effect = higher value
# [9] = modulators of CIT2-GFP expression in yeast, confirmation, S. cerevisiae, GFP fusion, cherry picks, mother/daughter gates (AID 2274;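 active = GFP response above 150% of the DMSO level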); settings: S. cerevisiae CIT2-GFP strain, flow cytometry, 3 h, at 10 µM, stronger effect = higher value
# [10] = inhibitors of CD8+ T cell-vesicle binding, pilot screen, LFA-1/ICAM-1 modulator project, MLPCN validation set, flow cytometry (AID 2523;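 active = response below a set limit, under 55% cells CD8-positive and vesicle-bound, and CD8 cells' 90th-percentile brightness under 279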;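 for vesicle binding response: mean PE anti-B7-1 fluorescence of CD8+ cells relative to row control; 100% = QL9-loaded vesicles with DMSO vehicle in the same plate row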); settings: 2C mouse CD8+ T cells, at 7 µM, stronger effect = lower value; double positive events: measured here: CD8+/vesicle+ event percentage
# [11] = molecular target: Integrin beta-1 (Homo sapiens) + Integrin alpha-4 (Homo sapiens) (UniProt P13612+P05556); assay: inhibition of HUTS-21 binding to VLA-4, pilot screen, VLA-4 allosteric modulator project, U937 cells, HUTS-21 mAb, flow cytometry, validation set (AID 2674;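 active = inhibition above 50%, about 3 SD of the validation set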;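 note: antibody binding induced by the VLA-4 ligand LDV present at three times its Kd; 0% = LDV ligand with antibody and no compound and 100% = antibody without LDV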); settings: HUTS-21 LIBS mAb binding, at 6.7 µM, stronger effect = higher value, binding induced by LDV ligand
# [12] = superoxide lowering in aged yeast cells, pilot screen, validation compound set (AID 2706;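 active = superoxide response below 65% of plate, a cut near 3 SD across the whole screen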;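 note: yeast exposed to compound for one week at 30 degrees C before staining; 100% = mean of all compound wells on the same plate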); settings: S. cerevisiae aging, superoxide DHE fluorescence; at 10 µM; stronger effect = lower value
# [13] = molecular target: Beta-adrenergic receptor kinase 1 (Homo sapiens) (UniProt P25098); assay: GRK2 binders displacing RNA aptamer, biochemical, validation, human GRK2, bead flow cytometry (AID 488806;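 active = aptamer binding inhibition above 30%, about 3 SD of noise from non-fluorescent compounds; inactive = inhibition at or below 30%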); settings: bead-bound GRK2, FAM-aptamer displacement, at 10 µM, stronger effect = higher value
# [14] = molecular target: AP-2 complex subunit beta (Homo sapiens) (UniProt P63010); assay: inhibitors of arrestin peptide binding to AP2, pilot screen, biochemical, validation set, GST-AP2 beads, flow cytometry (AID 504541;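 active = inhibition above 54%, about 3 SD of non-fluorescent compounds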;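 note: AP2 carries R879A mutation and is captured from E. coli lysate; bead-bound FITC arrestin peptide fluorescence measuring arrestin peptide binding to AP2; 0% = DMSO wells and 100% = excess unlabeled arrestin peptide control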); settings: FITC arrestin peptide, at 10 µM, stronger effect = higher value, AP2 beta2 appendage fragment, R879A mutant
# [15] = yeast V-ATPase proton transport modulators, S. cerevisiae, pHLuorin, HTS validation (AID 504600; in the data active = response above about 15%;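 note: plate controls were DMSO for no effect and reference compound for full effect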); settings: S. cerevisiae pHLuorin cytosolic pH, at 10 µM, stronger effect = higher value
# [16] = tested on: anti-desmoglein-3 scFv antibody binding to human DSG3; assay: inhibitors of anti-DSG3 scFv binding to DSG3, pilot screen, biochemical, validation compound set, bead-based, flow cytometry (AID 588368;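 active = binding below the plate cutoff, the plate median minus 3 SD, with a reading above zero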;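 note: signal is the median channel fluorescence of bead-bound GFP antibody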); settings: Protein G beads, DSG3-Fc, scFv-GFP binding, at 10 µM, stronger effect = lower value
# [17] = molecular target: ATP-binding cassette sub-family B member 6 (Homo sapiens) (UniProt Q9NP58); assay: ABCB6 transporter inhibitors, pilot screen, K562-ABCB6 cells, flow cytometry, validation set (AID 588550;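 active = inhibition above the screen-wide mean plus 3 SD, about 51%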;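 note: 0% = DMSO wells and 100% = benzethonium chloride 70 µM positive control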); settings: K562-ABCB6 porphyrin accumulation, 1 h, at 10 µM, stronger effect = higher value
# [18] = promoters of myeloid differentiation in arrested cells, primary screen, cell-based, GFP/MAC1 double positive, flow cytometry, validation set (AID 588685;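 active = differentiation response of at least 50%, scaled between solvent and reference control, from cells with both markers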;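 note: compound exposure lasts four days before antibody staining and flow analysis; 0% = DMSO wells and 100% = 5 µM fulvestrant positive control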); settings: ER-HoxA9 marrow cells, stronger effect = higher value, normalized: vehicle 0, fulvestrant 100
# [19] = molecular target: Beta-2 adrenergic receptor (Homo sapiens) (UniProt P07550); assay: beta2AR agonists driving receptor internalization, pilot screen, cell-based, FAP fluorogen, flow cytometry, validation set (AID 504459;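 active = percent response above 42, roughly 3 SD of non-fluorescent test compounds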;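 note: agonist-driven loss of surface beta2AR via internalization measured by FAP dye flow cytometry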); settings: Am2.2-beta2AR cells, FAP surface receptor flow cytometry; at 10 µM; stronger effect = higher value
# [20] = inhibitors of fungal efflux pumps CDR1, CDR2, MDR1, pilot screen, validation compound set, multiplex, phenotypic (AID 588506;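 active = efflux inhibition above 0.42, the validation set average plus 4 SD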;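 note: Nile Red retained in cells so higher fluorescence means more efflux inhibition; 0 = negative control wells and 1 = enniatin B 25 µM full block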); settings: S. cerevisiae pump-expressing triplex, Nile Red efflux flow cytometry; at 10 µM; stronger effect = higher value; the pumps come from Candida albicans
# [21] = measured here: daughter cell gate
# [22] = measured here: mother cell gate
# [23] = measured here: daughter cell gate response
# [24] = measured here: mother cell gate response
# Beta-adrenergic receptor kinase 1 (Homo sapiens), sequence (P25098 whole entry, looked up): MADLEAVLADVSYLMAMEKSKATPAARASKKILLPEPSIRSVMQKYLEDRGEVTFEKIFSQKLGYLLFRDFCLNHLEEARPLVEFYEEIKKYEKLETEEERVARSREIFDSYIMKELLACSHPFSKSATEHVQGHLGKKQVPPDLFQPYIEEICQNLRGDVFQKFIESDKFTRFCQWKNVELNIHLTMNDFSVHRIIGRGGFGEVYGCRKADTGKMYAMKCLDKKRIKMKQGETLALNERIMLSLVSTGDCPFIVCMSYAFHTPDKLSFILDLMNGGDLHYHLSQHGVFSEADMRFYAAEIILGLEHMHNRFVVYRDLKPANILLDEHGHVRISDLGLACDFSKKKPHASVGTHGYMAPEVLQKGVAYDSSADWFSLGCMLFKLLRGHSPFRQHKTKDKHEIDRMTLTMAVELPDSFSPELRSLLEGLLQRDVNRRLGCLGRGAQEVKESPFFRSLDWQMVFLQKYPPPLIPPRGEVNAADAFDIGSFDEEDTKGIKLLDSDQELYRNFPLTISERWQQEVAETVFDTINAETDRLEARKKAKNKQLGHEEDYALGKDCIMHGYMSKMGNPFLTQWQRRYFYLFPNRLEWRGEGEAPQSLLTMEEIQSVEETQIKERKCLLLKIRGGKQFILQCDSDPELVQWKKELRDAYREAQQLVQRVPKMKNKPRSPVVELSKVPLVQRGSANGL
# Integrin beta-1 (Homo sapiens) + Integrin alpha-4 (Homo sapiens), sequence (P05556 whole entry, looked up): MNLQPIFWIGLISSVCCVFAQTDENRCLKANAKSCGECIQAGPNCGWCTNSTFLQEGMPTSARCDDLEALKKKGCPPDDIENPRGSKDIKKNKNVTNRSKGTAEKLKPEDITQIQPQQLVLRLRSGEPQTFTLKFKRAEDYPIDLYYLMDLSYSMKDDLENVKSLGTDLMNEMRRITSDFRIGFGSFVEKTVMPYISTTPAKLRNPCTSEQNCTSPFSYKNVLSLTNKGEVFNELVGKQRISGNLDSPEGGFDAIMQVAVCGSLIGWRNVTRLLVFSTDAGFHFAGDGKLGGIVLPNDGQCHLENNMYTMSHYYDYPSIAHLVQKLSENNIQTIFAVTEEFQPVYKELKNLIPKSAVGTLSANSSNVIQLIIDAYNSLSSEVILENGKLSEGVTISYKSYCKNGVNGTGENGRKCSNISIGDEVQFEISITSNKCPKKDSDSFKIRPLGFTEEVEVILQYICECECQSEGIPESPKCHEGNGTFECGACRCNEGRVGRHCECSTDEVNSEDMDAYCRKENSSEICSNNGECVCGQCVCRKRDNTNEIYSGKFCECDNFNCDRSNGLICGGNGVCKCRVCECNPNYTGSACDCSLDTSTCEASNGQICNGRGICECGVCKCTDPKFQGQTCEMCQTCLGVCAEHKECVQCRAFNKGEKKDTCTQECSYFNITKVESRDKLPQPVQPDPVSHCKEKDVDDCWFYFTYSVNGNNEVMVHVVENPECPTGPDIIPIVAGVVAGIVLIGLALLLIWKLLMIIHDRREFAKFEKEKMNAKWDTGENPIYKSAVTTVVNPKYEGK
# Integrin beta-1 (Homo sapiens) + Integrin alpha-4 (Homo sapiens), sequence (P13612 whole entry, looked up): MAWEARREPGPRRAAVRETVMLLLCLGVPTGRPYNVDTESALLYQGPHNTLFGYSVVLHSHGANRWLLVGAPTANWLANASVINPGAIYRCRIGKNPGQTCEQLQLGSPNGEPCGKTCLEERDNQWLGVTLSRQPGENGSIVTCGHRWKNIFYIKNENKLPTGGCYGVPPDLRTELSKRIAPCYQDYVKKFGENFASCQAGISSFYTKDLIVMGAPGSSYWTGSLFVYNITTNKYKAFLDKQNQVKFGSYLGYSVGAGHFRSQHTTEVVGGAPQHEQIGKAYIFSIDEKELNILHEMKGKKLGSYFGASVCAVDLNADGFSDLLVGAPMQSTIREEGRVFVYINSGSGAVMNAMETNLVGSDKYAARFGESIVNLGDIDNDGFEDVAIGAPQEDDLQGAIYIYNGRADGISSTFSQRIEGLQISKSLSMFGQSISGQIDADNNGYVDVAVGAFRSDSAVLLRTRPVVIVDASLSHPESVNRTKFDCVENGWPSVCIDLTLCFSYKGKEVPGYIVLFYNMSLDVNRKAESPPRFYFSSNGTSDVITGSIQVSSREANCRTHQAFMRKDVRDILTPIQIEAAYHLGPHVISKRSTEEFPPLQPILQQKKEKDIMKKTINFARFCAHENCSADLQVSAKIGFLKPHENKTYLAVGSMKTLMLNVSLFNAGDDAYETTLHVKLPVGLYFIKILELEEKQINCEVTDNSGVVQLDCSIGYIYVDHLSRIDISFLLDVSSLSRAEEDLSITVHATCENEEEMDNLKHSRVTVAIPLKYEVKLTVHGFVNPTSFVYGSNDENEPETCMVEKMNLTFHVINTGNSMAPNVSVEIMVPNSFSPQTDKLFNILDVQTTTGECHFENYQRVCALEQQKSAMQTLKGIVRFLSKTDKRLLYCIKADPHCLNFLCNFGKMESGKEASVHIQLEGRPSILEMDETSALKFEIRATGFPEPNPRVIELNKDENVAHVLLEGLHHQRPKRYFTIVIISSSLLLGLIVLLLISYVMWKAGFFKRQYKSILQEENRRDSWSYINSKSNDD
# ATP-binding cassette sub-family B member 6 (Homo sapiens), sequence (Q9NP58 whole entry, looked up): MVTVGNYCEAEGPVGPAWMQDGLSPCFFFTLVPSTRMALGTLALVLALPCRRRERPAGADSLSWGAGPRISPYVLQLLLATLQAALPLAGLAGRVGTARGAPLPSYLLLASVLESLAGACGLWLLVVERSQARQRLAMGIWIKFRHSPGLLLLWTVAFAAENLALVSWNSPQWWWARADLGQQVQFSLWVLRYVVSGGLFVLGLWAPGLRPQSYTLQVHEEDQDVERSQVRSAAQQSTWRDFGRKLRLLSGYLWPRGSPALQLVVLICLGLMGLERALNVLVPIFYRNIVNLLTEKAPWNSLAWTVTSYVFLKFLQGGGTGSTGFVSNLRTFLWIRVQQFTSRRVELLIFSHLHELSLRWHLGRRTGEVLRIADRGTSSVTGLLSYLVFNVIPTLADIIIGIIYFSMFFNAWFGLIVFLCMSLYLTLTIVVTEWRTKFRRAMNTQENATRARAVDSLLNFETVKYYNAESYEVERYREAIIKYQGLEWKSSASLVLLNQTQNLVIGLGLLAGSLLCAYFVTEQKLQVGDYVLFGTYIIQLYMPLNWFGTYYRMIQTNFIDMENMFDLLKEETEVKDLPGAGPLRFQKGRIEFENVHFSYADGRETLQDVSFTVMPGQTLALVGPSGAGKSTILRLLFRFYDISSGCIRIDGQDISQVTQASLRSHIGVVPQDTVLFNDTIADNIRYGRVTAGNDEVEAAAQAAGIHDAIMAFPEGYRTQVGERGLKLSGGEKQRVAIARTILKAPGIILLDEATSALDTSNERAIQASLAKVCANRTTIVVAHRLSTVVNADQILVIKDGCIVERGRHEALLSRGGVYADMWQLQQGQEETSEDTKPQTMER
# AP-2 complex subunit beta (Homo sapiens), sequence (P63010 whole entry, looked up, the tested form may be a part, one chain of several): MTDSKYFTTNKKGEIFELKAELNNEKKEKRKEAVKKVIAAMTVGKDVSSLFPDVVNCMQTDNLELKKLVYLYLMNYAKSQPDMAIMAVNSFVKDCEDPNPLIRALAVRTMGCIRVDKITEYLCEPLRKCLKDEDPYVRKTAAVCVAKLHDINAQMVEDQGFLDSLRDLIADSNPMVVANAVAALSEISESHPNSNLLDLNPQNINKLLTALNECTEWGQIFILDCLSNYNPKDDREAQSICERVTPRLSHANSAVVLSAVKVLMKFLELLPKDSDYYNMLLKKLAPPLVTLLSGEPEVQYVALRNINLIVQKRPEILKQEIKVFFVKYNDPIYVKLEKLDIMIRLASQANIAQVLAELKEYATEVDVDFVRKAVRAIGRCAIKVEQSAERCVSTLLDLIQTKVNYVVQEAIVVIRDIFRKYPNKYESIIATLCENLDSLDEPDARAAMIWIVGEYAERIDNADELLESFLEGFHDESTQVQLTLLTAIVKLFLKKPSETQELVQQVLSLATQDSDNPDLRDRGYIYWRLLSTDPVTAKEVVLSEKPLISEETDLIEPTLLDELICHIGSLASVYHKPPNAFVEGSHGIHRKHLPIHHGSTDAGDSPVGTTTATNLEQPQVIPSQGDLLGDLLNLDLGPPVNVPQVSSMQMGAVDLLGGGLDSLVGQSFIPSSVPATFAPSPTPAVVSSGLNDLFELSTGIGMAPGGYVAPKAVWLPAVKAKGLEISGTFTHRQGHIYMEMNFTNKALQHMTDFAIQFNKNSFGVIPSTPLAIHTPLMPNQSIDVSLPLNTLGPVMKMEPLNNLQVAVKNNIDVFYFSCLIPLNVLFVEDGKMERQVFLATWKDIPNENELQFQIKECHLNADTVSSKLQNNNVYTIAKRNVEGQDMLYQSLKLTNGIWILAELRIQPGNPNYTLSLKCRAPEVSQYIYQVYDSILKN
# Beta-2 adrenergic receptor (Homo sapiens), sequence (P07550 whole entry, looked up): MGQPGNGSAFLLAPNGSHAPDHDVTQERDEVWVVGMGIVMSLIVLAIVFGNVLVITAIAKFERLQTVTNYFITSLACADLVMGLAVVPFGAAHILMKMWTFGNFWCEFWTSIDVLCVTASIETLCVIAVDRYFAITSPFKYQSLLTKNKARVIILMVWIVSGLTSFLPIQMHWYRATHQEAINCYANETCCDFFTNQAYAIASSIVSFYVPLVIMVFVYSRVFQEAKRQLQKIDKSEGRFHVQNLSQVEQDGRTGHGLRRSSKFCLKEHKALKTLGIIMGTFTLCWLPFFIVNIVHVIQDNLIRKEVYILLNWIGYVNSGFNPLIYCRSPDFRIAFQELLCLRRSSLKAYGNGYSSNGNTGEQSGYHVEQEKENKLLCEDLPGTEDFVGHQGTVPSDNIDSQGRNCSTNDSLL
compound,measurement,setting,value
C[C@]12CCC(=O)C=C1CC[C@@H]1[C@@H]2[C@@H](O)C[C@@]2(C)[C@H]1CC[C@]2(O)C(=O)CO,percent of DMSO control GFP,[1],108% (inactive)
same,GFP response vs DMSO,[2],105% (inactive)
same,percent response of DMSO control,[3],111% (inactive)
same,GFP response vs DMSO,[4],105% (inactive)
same,"GFP response, % of DMSO",[5],111% (inactive)
same,GFP response vs DMSO,[6],104% (inactive)
same,GFP response vs DMSO,[6]; [21],102%
same,GFP response vs DMSO,[6]; [22],104%
same,GFP response relative to DMSO,[7],96.2% (inactive)
same,GFP response relative to DMSO,[7]; [23],98.7%
same,GFP response relative to DMSO,[7]; [24],98.3%
same,GFP response vs DMSO,[8],100% (inactive)
same,"GFP response, % of DMSO",[9],104% (inactive)
same,"GFP response, % of DMSO",[9]; [21],99.7%
same,"GFP response, % of DMSO",[9]; [22],105%
same,double positive events,[10],58.4%
same,vesicle binding response,[10],165% (inactive)
same,inhibition,[11],10.9% (inactive)
same,superoxide response (% of plate),[12],99.2% (inactive)
same,aptamer binding inhibition,[13],-2% (inactive)
same,inhibition,[14],29.5% (inactive)
same,response,[15],-1.08% (inactive)
same,binding (% of control),[16],95.4% (inactive)
same,inhibition,[17],3% (inactive)
same,differentiation response,[18],-18% (inactive)
COc1cccc(/C=C/C(=O)c2c(O)cc(C)oc2=O)c1O,percent of DMSO control GFP,[1],104% (inactive)
same,GFP response vs DMSO,[2],108% (inactive)
same,percent response of DMSO control,[3],82.5% (inactive)
same,GFP response vs DMSO,[4],184% (active)
same,"GFP response, % of DMSO",[5],91.1% (inactive)
same,GFP response vs DMSO,[6],101% (inactive)
same,GFP response vs DMSO,[6]; [21],104%
same,GFP response vs DMSO,[6]; [22],99.7%
same,GFP response relative to DMSO,[7],165% (active)
same,GFP response relative to DMSO,[7]; [23],155%
same,GFP response relative to DMSO,[7]; [24],175%
same,GFP response vs DMSO,[8],107% (inactive)
same,"GFP response, % of DMSO",[9],91.2% (inactive)
same,"GFP response, % of DMSO",[9]; [21],99.1%
same,"GFP response, % of DMSO",[9]; [22],90.2%
same,double positive events,[10],62.2%
same,vesicle binding response,[10],259% (inactive)
same,inhibition,[11],-3.16% (inactive)
same,superoxide response (% of plate),[12],80.7% (inactive)
same,aptamer binding inhibition,[13],3% (inactive)
same,response,[19],17.4% (inactive)
same,inhibition,[14],10.4% (inactive)
same,response,[15],2.77% (inactive)
same,binding (% of control),[16],104% (inactive)
same,efflux inhibition (fraction of control),[20],0.19 (inactive)
same,inhibition,[17],-4% (inactive)
same,differentiation response,[18],5.6% (inactive)
CNCCC(Oc1ccc(C(F)(F)F)cc1)c1ccccc1 (stereo not drawn),percent of DMSO control GFP,[1],89.8% (inactive)
same,GFP response vs DMSO,[2],141% (active)
same,percent response of DMSO control,[3],107% (inactive)
same,GFP response vs DMSO,[4],83.1% (inactive)
same,"GFP response, % of DMSO",[5],90.3% (inactive)
same,GFP response vs DMSO,[6],98.4% (inactive)
same,GFP response vs DMSO,[6]; [21],97%
same,GFP response vs DMSO,[6]; [22],99.1%
same,GFP response relative to DMSO,[7],97.4% (inactive)
same,GFP response relative to DMSO,[7]; [23],95.6%
same,GFP response relative to DMSO,[7]; [24],101%
same,GFP response vs DMSO,[8],102% (inactive)
same,"GFP response, % of DMSO",[9],93.9% (inactive)
same,"GFP response, % of DMSO",[9]; [21],94.8%
same,"GFP response, % of DMSO",[9]; [22],93.4%
same,double positive events,[10],58%
same,vesicle binding response,[10],142% (inactive)
same,inhibition,[11],6.46% (inactive)
same,superoxide response (% of plate),[12],85.8% (inactive)
same,aptamer binding inhibition,[13],0% (inactive)
same,response,[19],16.8% (inactive)
same,inhibition,[14],13.5% (inactive)
same,response,[15],1.16% (inactive)
same,binding (% of control),[16],94.1% (inactive)
same,inhibition,[17],6% (inactive)
same,differentiation response,[18],-1.64% (inactive)
